The values that follow come from PubChem BioAssay (EPA / NIEHS).

Read-out in assay [1]: TIMP metallopeptidase inhibitor 2 (TIMP2), TIMP2 (gene 7077)
Briefly: BSK_KF3CT_TIMP2: BioMAP Diversity Plus: KF3CT Assay for TIMP metallopeptidase inhibitor 2 (TIMP2) Biomarker Activity (AID 2283071). The following applies: primary human keratinocytes with fibroblasts; actives raise or lower the signal. Put shortly: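 Chemicals were dosed onto human skin primary co-cultures of keratinocytes and foreskin fibroblasts, and TIMP-2 was measured by ELISA after 24 hours. Activity in either direction was fitted relative to DMSO.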

Read-out in assay [2]: Transforming growth factor beta 1 (TGFb1), TGFB1 (gene 7040)
Briefly: BSK_KF3CT_TGFb1: BioMAP Diversity Plus: KF3CT Assay for Transforming growth factor beta 1 (TGFb1) Biomarker Activity (AID 2283072). The settings on record: primary human keratinocytes with fibroblasts; actives raise or lower the signal. Summed up:
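KF3CT co-culture (keratinocytes + fibroblasts), 24 h exposure → TGF-b1 ELISA → bidirectional fit, DMSO = baseline. Parallel SRB total-protein staining (0.1% SRB, 10% TCA fixation, 560 nm) for cytotoxicity.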

Read-out in assay [3]: C-C motif chemokine 2 (Homo sapiens) (UniProt P13500)
Nature of the assay: BSK_KF3CT_MCP1: BioMAP Diversity Plus: KF3CT Assay for Monocyte Chemoattractant Protein 1 (MCP1/CCL2) Biomarker Activity (AID 2283073). The settings on record: primary human keratinocytes with fibroblasts; actives raise or lower the signal. Summed up:
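Human keratinocyte–foreskin fibroblast co-culture; MCP-1 measured by ELISA 24 h after dosing. Bidirectional fit vs DMSO; cytotoxicity tracked by SRB total protein in parallel cultures.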

Read-out in assay [4]: Matrix Metallopeptidase 9 (MMP9), MMP9 (gene 4318)
Briefly: BSK_KF3CT_MMP9: BioMAP Diversity Plus: KF3CT Assay for Matrix Metallopeptidase 9 (MMP9) Biomarker Activity (AID 2283074).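 As to AC50: MMP9 protein level quantified by ELISA in the co-culture.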 The settings on record: primary human keratinocytes with fibroblasts; actives raise or lower the signal. Put shortly:
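Values come from bidirectional fitting relative to DMSO of MMP-9 levels, which were measured by ELISA. Measurements were taken 24 h after chemical dosing of a keratinocyte and foreskin fibroblast co-culture.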

Read-out in assay [5]: urokinase plasminogen activator (uPA), PLAU (gene 5328)
Briefly: BSK_KF3CT_uPA: BioMAP Diversity Plus: KF3CT Assay for urokinase plasminogen activator (uPA) Biomarker Activity (AID 2283075). The following applies: primary human keratinocytes with fibroblasts; actives raise or lower the signal. Summed up:
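Values derive from bidirectional fitting against DMSO controls. Keratinocyte/foreskin fibroblast co-cultures received chemical; 24 h later uPA was detected by ELISA, with SRB total-protein staining in parallel wells for overt cytotoxicity.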

Read-out in assay [6]: CD40, CD40 (gene 958)
Briefly: BSK_LPS_CD40: BioMAP Diversity Plus: LPS Assay for CD40 Biomarker Activity (AID 2283076). The following applies: primary human HUVEC with PBMC; actives raise or lower the signal. Put shortly:
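HUVEC plus PBMC co-culture stimulated with LPS; CD40 quantified by ELISA 24 h after compound dosing. Fitting was bidirectional relative to DMSO. SRB staining of parallel cultures flagged overt cytotoxicity.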

Read-out in assay [7]: E-selectin (Homo sapiens) (UniProt P16581)
Briefly: BSK_LPS_Eselectin: BioMAP Diversity Plus: LPS Assay for Eselectin Biomarker Activity (AID 2283077). The following applies: primary human HUVEC with PBMC; actives raise or lower the signal. Summed up:
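Human umbilical vein endothelial cells co-cultured with PBMC under LPS stimulation; cell-surface E-selectin measured by ELISA 24 h after dosing. Change in either direction versus DMSO, with SRB total-protein staining in parallel cultures for cytotoxicity.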

Read-out in assay [8]: Interleukin-8 (IL8), CXCL8 (gene 3576)
Briefly: BSK_LPS_IL8: BioMAP Diversity Plus: LPS Assay for Interleukin-8 (IL8) Biomarker Activity (AID 2283078). The following applies: primary human HUVEC with PBMC; actives raise or lower the signal. Summed up: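 Human umbilical vein endothelial cells co-cultured with PBMC, LPS-stimulated, exposed to compound for 24 h. IL-8 quantified by ELISA; fitted in both directions against DMSO, with SRB total-protein staining of parallel cultures for cytotoxicity.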

Assay [9] can be described thus: BSK_LPS_SRB: Viability Assessment in the BioMAP Diversity Plus: LPS Assay (AID 2283079).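 Also: total protein by sulforhodamine B absorbance as a cytotoxicity measure; measured one day after compound addition; fitted in both directions against DMSO so loss or gain of signal counts.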 The settings on record: primary human HUVEC with PBMC. Summed up:
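Co-culture of human umbilical vein endothelial cells and PBMC, read 24 h after dosing. Total protein by 0.1% SRB staining after 10% TCA fixation, absorbance at 560 nm; bidirectional fit against DMSO.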

Read-out in assay [10]: Interleukin-1 alpha (IL1a), IL1A (gene 3552)
Briefly: BSK_LPS_IL1a: BioMAP Diversity Plus: LPS Assay for Interleukin-1 alpha (IL1a) Biomarker Activity (AID 2283080). The settings on record: primary human HUVEC with PBMC; actives raise or lower the signal. Put shortly: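 Human umbilical vein endothelial cells co-cultured with PBMC and stimulated with LPS; IL-1a measured by ELISA 24 h after dosing. Bidirectional fitting against DMSO; cytotoxicity checked by SRB staining in parallel cultures.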

Read-out in assay [11]: Monocyte Chemoattractant Protein-1 (MCP1), CCL2 (gene 6347)
Nature of the assay: BSK_LPS_MCP1: BioMAP Diversity Plus: LPS Assay for Monocyte Chemoattractant Protein-1 (MCP1) Biomarker Activity (AID 2283081).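 As to AC50: secreted MCP-1 protein quantified by ELISA in culture supernatant.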 The settings on record: primary human HUVEC with PBMC; actives raise or lower the signal. Put shortly:
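Human umbilical vein endothelial cells co-cultured with PBMC, LPS-stimulated; secreted MCP-1 measured by ELISA 24 h after compound addition. Bidirectional curve fitting against DMSO baseline; SRB total-protein staining in parallel cultures for cytotoxicity.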

Read-out in assay [12]: Tissue Factor, F3 (gene 2152)
Nature of the assay: BSK_LPS_TissueFactor: BioMAP Diversity Plus: LPS Assay for Tissue Factor Biomarker Activity (AID 2283084). The following applies: primary human HUVEC with PBMC; actives raise or lower the signal. Summed up: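 Human umbilical vein endothelial cells co-cultured with PBMC were dosed with compound. Cell-surface CD142 was measured by ELISA 24 h later. Activity was fitted bidirectionally against DMSO, with SRB total-protein staining in parallel cultures for cytotoxicity.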

Read-out in assay [13]: Tumor necrosis factor (Homo sapiens) (UniProt P01375)
Nature of the assay: BSK_LPS_TNFa: BioMAP Diversity Plus: LPS Assay for Tumour Necrosis Factor alpha (TNFa) Biomarker Activity (AID 2283085).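 As to AC50: TNFa protein level quantified by ELISA in the co-culture.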 The settings on record: primary human HUVEC with PBMC; actives raise or lower the signal. Summed up: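 Cells (umbilical vein endothelium plus peripheral blood mononuclear cells) were dosed with chemical, incubated 24 h, then TNFa was quantified by ELISA; values derive from bidirectional fitting with DMSO as baseline.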

Read-out in assay [14]: Vascular cell adhesion molecule 1 (VCAM1), VCAM1 (gene 7412)
Nature of the assay: BSK_LPS_VCAM1: BioMAP Diversity Plus: LPS Assay for Vascular cell adhesion molecule 1 (VCAM1) Biomarker Activity (AID 2283086). The following applies: primary human HUVEC with PBMC; actives raise or lower the signal. Put shortly: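 Cells are dosed in an LPS-stimulated endothelial/mononuclear co-culture and, after 24 h, VCAM-1 is quantified by ELISA. Activity in either direction is fitted relative to the DMSO negative control.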

Read-out in a further assay: CD38, CD38 (gene 952)
Nature of the assay: BSK_SAg_CD38: BioMAP Diversity Plus: SAg Assay for CD38 Biomarker Activity (AID 2283087). The settings on record: primary human HUVEC with PBMC; actives raise or lower the signal. Summed up:
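CD38 quantified by ELISA (fluorescence) in a superantigen-activated endothelial cell–PBMC co-culture at 24 h post-dose. Activity fitted in both directions relative to DMSO; parallel SRB and Alamar Blue cytotoxicity read-outs.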

Read-out in assay [15]: CD40, CD40 (gene 958)
Nature of the assay: BSK_SAg_CD40: BioMAP Diversity Plus: SAg Assay for CD40 Biomarker Activity (AID 2283088). The following applies: primary human HUVEC with PBMC; actives raise or lower the signal. Put shortly: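 HUVEC plus PBMC co-culture, superantigen-activated, with CD40 read by ELISA 24 h after dosing. Curves fitted in both directions against DMSO. Overt cytotoxicity checked by parallel SRB total-protein staining.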

Read-out in a further assay: CD69, CD69 (gene 969)
Briefly: BSK_SAg_CD69: BioMAP Diversity Plus: SAg Assay for CD69 Biomarker Activity (AID 2283089).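 As to AC50: cell surface CD69 protein quantified by ELISA with fluorescence detection.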 The settings on record: primary human HUVEC with PBMC; actives raise or lower the signal. Put shortly:
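ELISA, fluorescence read-out: CD69 on human umbilical vein endothelial cell + PBMC co-culture, 24 h post-dosing. Gain or loss of signal fitted bidirectionally against DMSO baseline.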

Read-out in assay [16]: Monocyte Chemoattractant Protein-1 (MCP1), CCL2 (gene 6347)
Briefly: BSK_SAg_MCP1: BioMAP Diversity Plus: SAg Assay for Monocyte Chemoattractant Protein-1 (MCP1) Biomarker Activity (AID 2283090). The following applies: primary human HUVEC with PBMC; actives raise or lower the signal. Put shortly:
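Values derive from bidirectional fitting of ELISA-measured MCP1 against DMSO controls. Readings were taken 24 h after dosing human vascular endothelial cells co-cultured with peripheral blood mononuclear cells under superantigen stimulation.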

As usually defined, the AC50 is the concentration giving half of the maximal activity seen.

SMILES strings stand for the structures. The source made the active and inactive calls. The calls were made as follows: active = hit-call score of the fitted dose curve at least 0.9, where 1 is the maximum; inactive = score below 0.9.

E-selectin (Homo sapiens), sequence (P16581 whole entry, looked up): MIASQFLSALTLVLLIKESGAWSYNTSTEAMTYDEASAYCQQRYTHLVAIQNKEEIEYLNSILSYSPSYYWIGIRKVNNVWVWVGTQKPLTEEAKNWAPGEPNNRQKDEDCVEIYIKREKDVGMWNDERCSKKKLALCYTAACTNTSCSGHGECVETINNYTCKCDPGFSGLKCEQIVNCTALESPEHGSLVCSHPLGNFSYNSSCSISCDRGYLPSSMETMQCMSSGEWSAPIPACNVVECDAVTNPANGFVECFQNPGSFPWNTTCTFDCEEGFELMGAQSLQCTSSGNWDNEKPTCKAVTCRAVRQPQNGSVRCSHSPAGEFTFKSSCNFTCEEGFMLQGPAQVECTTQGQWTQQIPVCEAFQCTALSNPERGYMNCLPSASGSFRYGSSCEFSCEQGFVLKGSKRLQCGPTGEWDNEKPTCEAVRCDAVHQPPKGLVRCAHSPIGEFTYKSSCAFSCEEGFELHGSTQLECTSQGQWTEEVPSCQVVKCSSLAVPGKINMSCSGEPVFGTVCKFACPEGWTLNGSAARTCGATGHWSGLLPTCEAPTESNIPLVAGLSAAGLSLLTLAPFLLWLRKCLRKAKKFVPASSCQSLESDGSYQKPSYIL
Tumor necrosis factor (Homo sapiens), sequence (P01375 whole entry, looked up): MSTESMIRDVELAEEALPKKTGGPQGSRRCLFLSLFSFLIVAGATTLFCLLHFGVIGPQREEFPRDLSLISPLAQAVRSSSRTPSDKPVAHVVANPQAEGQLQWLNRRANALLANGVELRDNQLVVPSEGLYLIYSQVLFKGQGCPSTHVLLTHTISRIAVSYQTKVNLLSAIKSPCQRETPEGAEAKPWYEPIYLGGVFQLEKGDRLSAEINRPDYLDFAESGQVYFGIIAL

With `ClC1=C(Cl)C2(Cl)C3C(Cl)C(Cl)CC3C1(Cl)C2(Cl)Cl` (stereo not drawn), the AC50 in assay [1] is 26.8 µM (active); in assay [2], 20 µM (active); in assay [4], 13.3 µM (active); in assay [5], 27.9 µM (active); with CD40, CD40 (gene 958) [6], 14.9 µM (active); in [7] it was 30.4 µM (active). The AC50 was 34 µM (active) in [8]; 29.9 µM (active) in assay [9]; 26 µM (active) in assay [10]; 33.2 µM (active) in [11]; 31.5 µM (active) in [12]; 32.7 µM (active) in assay [13]. In addition, the concentration at half-maximal activity (AC50) in assay [14] was 29.2 µM (active); in the assay with CD38, CD38 (gene 952), 29.7 µM (active); with CD40, CD40 (gene 958) [15] it was 24.4 µM (active); with CD69, CD69 (gene 969), 27.5 µM (active). Moreover, the outcome in assay [3] was inactive.

For `ClC(Cl)=C(c1ccc(Cl)cc1)c1ccccc1Cl`, the AC50 in assay [1] was 3.67 µM (active); in assay [2], 5.46 µM (active); in assay [3], 7.15 µM (active); in assay [4] it was 4.38 µM (active); in assay [5] it was 11.2 µM (active); with CD40, CD40 (gene 958) [6] it was 20 µM (active). Moreover, the AC50 in assay [7] was 33.4 µM (active); in assay [8], 20 µM (active); in assay [9] it was 29.6 µM (active); in assay [10] it was 26 µM (active); in assay [11], 29.6 µM (active); in assay [13] it was 31.7 µM (active). In addition, the AC50 in [14] was 32.9 µM (active); with CD38, CD38 (gene 952), 20 µM (active); in the assay with CD40, CD40 (gene 958) [15], 20 µM (active); in the assay with CD69, CD69 (gene 969) it was 14.6 µM (active).

Take `N#Cc1c(-c2ccc(Cl)cc2)[nH]c(C(F)(F)F)c1Br`: the outcome in [1], in [5], in [7] and in assay [11] was inactive. The half-maximal activity concentration (AC50) in [2] is 0.186 µM (active); in assay [3], 0.0621 µM (active); in assay [4], 3.97 µM (active); with CD40, CD40 (gene 958) [6] it was 4.05 µM (active); in assay [8], 4.18 µM (active); in assay [9], 3.97 µM (active). The AC50 is 1.36 µM (active) in assay [10]; 0.016 µM (active) in [13]; 3.97 µM (active) in assay [14]; 0.343 µM (active) with CD38, CD38 (gene 952); 0.34 µM (active) in the assay with CD40, CD40 (gene 958) [15]; 0.472 µM (active) with CD69, CD69 (gene 969). Besides, the AC50 in assay [16] was 1.53 µM (active).

Regarding `COP(=O)(O)OC`, the outcome is “inactive” in assay [1]; “inactive” in [2]; “inactive” in assay [3]; “inactive” in assay [4]; “inactive” in [5]; “inactive” with CD40, CD40 (gene 958) [6]. In addition, the result in assay [7], in assay [8], in [9], in assay [10], in [11] and in assay [12] was inactive. Moreover, the outcome in [13] was “inactive”; in assay [14], “inactive”; in the assay with CD38, CD38 (gene 952), “inactive”; with CD40, CD40 (gene 958) [15], “inactive”; with CD69, CD69 (gene 969), “inactive”; in assay [16] it was “inactive”.
